In PubChem BioAssay (NCI):
The panel holds about 83,000 compounds, 20% with a hit somewhere; the sample as a whole holds those more often.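 Plates (96-well) were seeded with cells, treated with compound at one concentration, and incubated for 48 hours before percent growth was determined.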 Values without a mark were called inactive. Calls of active or inactive are those of the source. Rule for the calls: active = growth percent below 10; inactive = the rest.

Experiments:
Assay in all cases: NCI-60 one-dose screen, 48 h (100 = growth as untreated, 0 = no growth, -100 = all killed)
SR leukemia = details: 10 µM unless noted
OVCAR-8 ovarian = details: 10 µM unless noted
OVCAR-5 ovarian = details: 10 µM unless noted
OVCAR-4 ovarian = details: 10 µM unless noted
SK-OV-3 ovarian = details: 10 µM unless noted
IGROV1 ovarian = details: 10 µM unless noted
OVCAR-3 ovarian = details: 10 µM unless noted
HS 578T breast = details: 10 µM
NCI/ADR-RES ovarian = details: 10 µM unless noted
T-47D breast = details: 10 µM unless noted
BT-549 breast = details: 10 µM unless noted
MDA-MB-435 melanoma = details: 10 µM unless noted
SW-620 colon = details: 10 µM unless noted
MCF7 breast = details: 10 µM unless noted
HCT-116 colon = details: 10 µM unless noted
KM12 colon = details: 10 µM unless noted
HCC-2998 colon = details: 10 µM
RPMI-8226 leukemia = details: 10 µM unless noted

Structure (SMILES) | growth (SR leukemia) | growth (OVCAR-8 ovarian) | growth (OVCAR-5 ovarian) | growth (OVCAR-4 ovarian) | growth (SK-OV-3 ovarian) | growth (IGROV1 ovarian) | growth (OVCAR-3 ovarian) | growth (HS 578T breast) | growth (NCI/ADR-RES ovarian) | growth (T-47D breast) | growth (BT-549 breast) | growth (MDA-MB-435 melanoma) | growth (SW-620 colon) | growth (MCF7 breast) | growth (HCT-116 colon) | growth (KM12 colon) | growth (HCC-2998 colon) | growth (RPMI-8226 leukemia) [%]
CCc1ccc(C2=C(O)C(=O)C(c3ccc(CC)cc3)=C(O)C2=O)cc1 | -18.5% (active) | -59% (active) | -0.569% (active) | -0.208% (active) | -9.04% (active) | -36.3% (active) | -47.2% (active) | -21.6% (active) | -18.5% (active) | 7.67% (active) | -23% (active) | 3.73% (active) | 2.8% (active) | 2.11% (active) | 1.12% (active) | -1.36% (active) |  | 
Nc1cc2c(cc1Br)-c1c(C(=O)O)cccc1C2O (stereo not given) | 109% | 107% | 102% | 103% | 110% | 98.6% | 147% | 143% | 118% | 105% | 114% | 105% | 110% | 95.4% | 96.4% | 99.3% | 112% | 
Cc1nn(-c2ccccc2)c2c1N=c1s/c(=C\c3cn(-c4ccccc4)nc3-c3ccc(Cl)cc3)c(=O)n1C(C)N2 (stereo not given) | 123% |  | 101% | 93.2% | 102% |  | 109% | 87.8% | 97.8% | 103% | 105% | 88.6% | 103% | 90.6% | 75.2% | 91.8% |  | 49
Cc1cc2c(F)c(Oc3ncnn4cc(OC[C@@H](C)OC(=O)[C@H](C)N)c(C)c34)ccc2[nH]1 | 18.5% | 61.7% | 25.8% |  | 73.9% | 20.8% | 81.1% |  | 90.5% | 70.5% | 80.8% | 28.6% | 20.3% | 39.6% | 19.3% | 35.1% | 37.5% | 47.1
Nc1nc(=S)c2ncn(C3OC(COC(=O)c4ccc(Cl)cc4)C(OC(=O)c4ccc(Cl)cc4)C3OC(=O)c3ccc(Cl)cc3)c2[nH]1 (stereo not given) | 72.8% | 129% | 91.9% | 86.2% | 43.5% | 93.5% | 81% | -29% (active) | 103% | 59.6% | 113% | 103% | 100% | 59.8% | 76% | 83.9% |  | 
CCOC(=O)Sc1ncnc2nc[nH]c12 | 9.18% (active) | 18.5% | 47.2% | 35.1% | 23.9% | 45.1% | 26.4% | 76.2% | 37% | 34.7% | 50.7% | 33.3% | 68.5% | 18.7% | 31.2% | 59.3% | 26.4% | 
N#Cc1ccc(-n2nnc3ccccc32)cc1C#N |  | 99% | 110% | 110% | 98.8% | 104% | 101% | 105% | 101% | 86.3% | 106% | 85.3% | 94.4% | 82% | 102% | 96.4% | 104% | 101
CCN(CC)CCNc1ccc(N=Nc2cnc3ccccc3c2)c2ccccc12 | -53.1% (active) | -90.1% (active) | -86.6% (active) | -25.3% (active) | -77.2% (active) | -92.8% (active) | -73.2% (active) | -73.9% (active) | -40% (active) | -38.8% (active) | 27.5% | -33.2% (active) | -84.4% (active) | -79.2% (active) | -94.8% (active) | -87.3% (active) | -95.4% (active) | 
O=CC(OC(=O)c1ccccc1)C(OC(=O)c1ccccc1)C(COC(c1ccccc1)(c1ccccc1)c1ccccc1)OC(=O)c1ccccc1 (stereo not given) | -12.9% (active) | -17.6% (active) | 61% | 89.9% | 98.8% | -38.5% (active) | 21.4% | 51.8% | 92.8% | 25.6% | 65.6% | 45.7% | -37.6% (active) | 36.6% | 7.51% (active) | 61% | 96.6% | 
CC(=O)OCCC/C(=C\c1ccc2ccccc2c1)[N+](=O)[O-] | -33.8% (active) | -91.3% (active) | -93.2% (active) | 11.1% | 57.9% | -82.3% (active) | -96.6% (active) | -40% (active) | -7.25% (active) | -50.9% (active) | -25.6% (active) | -41.6% (active) | -71.6% (active) | -85.2% (active) | -100% (active) | -86.7% (active) | -92.7% (active) | 
